Reference: ChEMBL document CHEMBL4888484, “Replenishing the malaria drug discovery pipeline: Screening and hit evaluation of the MMV Hit Generation Library 1 (HGL1) against asexual blood stage Plasmodium falciparum ,using a nano luciferase reporter read-out” (2022)
Among all 4,800 compounds or so, about 410 (8.5%) showed an effect of 50% or more. For the sample, strong results were picked, then their nearest neighbours and some compounds at random.

The compounds below were run on Plasmodium falciparum (assay: Confirmatory screen in NF54 pLDH assay, in single point, at 2uM, 72h). Settings: timepoint 72 hour.
Assay type: functional, Erythrocyte
COc1ccccc1CNCCNC(=O)c1ccncc1 was tested, and the “% Inhibition” value was 9%.
CCCCn1nnc(N(C(=O)c2cccc3c(Br)cccc23)C(=O)c2cccc3c(Br)cccc23)n1 was tested, and the “% Inhibition” value was 0%.
For Clc1ccc2c(c1)CC[C@@H]2NCc1nnc2n1CCC2, the “% Inhibition” value was 3%.
With COC[C@H](NCCc1cc(F)cc2c1OCOC2)C1CC1 the “% Inhibition” value was 82%.
With CCC1(CC)NC(=O)N(CC(=O)Nc2cccc(CC(=O)OC)n2)C1=O the “% Inhibition” value was -20%.
In the case of Fc1cccc(F)c1-n1c(CN2CCCCC2)csc1=S, the “% Inhibition” value is reported as -5%.
For COc1ccc(-c2nccn3cc(C(=O)NCCc4ccncc4)nc23)cc1, the “% Inhibition” value was 5%.
For C[C@H](C(=O)NCC1CCN(Cc2ccccc2F)CC1)C1CCOCC1, the “% Inhibition” value was 3%.
In the case of CCOC(=O)c1ncn(C2CCN(C(=O)c3cccc(Cn4ccnc4)c3)CC2)c1N, the “% Inhibition” value is reported as 5%.
With O=C(Cn1cnc2nc(N3CCCCC3)sc2c1=O)Nc1cc(Cl)cc(Cl)c1 the “% Inhibition” value was 1%.
CCc1nn2c(c1-c1ccc(C)cc1)NC(=O)C[C@H]2C(=O)O was tested, and the “% Inhibition” value was 12%.
For Cc1nsc2ncc(C(=O)N3CCC(C)CC3)c(N3CCC(C(=O)Nc4cc(F)ccc4F)CC3)c12, the “% Inhibition” value was 44%.
For COc1ccc(C2CC(c3ccccc3)N(C(C)=O)c3ncnn32)cc1 (configuration not stated), the “% Inhibition” value was -7%.
In the case of O=C(NCc1cccc(Cl)c1)[C@H]1CCCN(c2nc3cccnc3n(Cc3ccccc3)c2=O)C1, the “% Inhibition” value is reported as -7%.
With COC(=O)C12CCC(C(=O)NC[C@H]3CCCOC3)(CC1)CC2 the “% Inhibition” value was 2%.
With CCN(CCN(C)C)C(=O)c1cccc(-c2ccc3nccc(N)c3c2)c1 the “% Inhibition” value was 96%.
For COc1cc2c(cc1-c1cccnc1)CCC(=O)N2C, the “% Inhibition” value was -22%.
With Cc1c(NC(=O)c2ccccc2-c2ccccc2)ccc(N2CCCC2=O)c1NC(=O)c1ccccc1-c1ccccc1 the “% Inhibition” value was -15%.
With Cc1[nH]c2nc3ccccc3n2c(=O)c1Cc1ccccc1Cl the “% Inhibition” value was -15%.
For C[C@@H](CNc1ncc(C(=O)N2CCOCC2)cc1Cl)c1nncn1C, the “% Inhibition” value was -9%.
With Cc1noc(OCCc2ccccc2)n1 the “% Inhibition” value was 11%.
CC(C)CC[C@@H](CCNCCN(C)C)c1ccc(Cl)cc1 was tested, and the “% Inhibition” value was 103%.
In the case of Cc1cccc(CN(Cc2cccc(C)n2)C[C@H]2CCCCO2)n1, the “% Inhibition” value is reported as 90%.
Cc1nn(C)c(C)c1CCCN[C@@H](C)c1cccc(O)c1 was tested, and the “% Inhibition” value was 4%.
In the case of c1coc([C@H](CNC2CCCC2)N2CCCC2)c1, the “% Inhibition” value is reported as -12%.
For CCC(=O)N(CCN(C)C)Cc1c(-c2ccccc2)noc1N1CCCCC1, the “% Inhibition” value was 13%.
For COc1nc(NC[C@H]2CCCN2C(C)C)ncc1F, the “% Inhibition” value was 83%.
With CCOc1ccc(-[n+]2cc(-c3ccccc3)n3c2CCC3)cc1 the “% Inhibition” value was 70%.
For COC(=O)[C@](Nc1ccc(Oc2ccccc2)cc1)(c1cc(C)c(O)c(C)c1)C(F)(F)F, the “% Inhibition” value was 7%.
For COC(=O)c1cccc(C#Cc2cccc(NC(=O)c3cnc(C)cn3)c2)c1, the “% Inhibition” value was -9%.
In the case of Cc1cc(C(=O)Nc2nc(-c3ccc4c(c3)CCC4)n[nH]2)no1, the “% Inhibition” value is reported as 7%.
CCc1c(-c2nc(CCN(C)C(=O)c3ccoc3)no2)[nH]c2ccc(C)cc12 was tested, and the “% Inhibition” value was -19%.
In the case of CC(C)CC[C@@H](CCNC1CCN(C)CC1)c1ccc(Cl)cc1, the “% Inhibition” value is reported as 83%.
In the case of COc1ccc(CC(=O)N2CCN(c3cnn4cnnc4c3)CC2)cc1, the “% Inhibition” value is reported as 6%.
In the case of CCCNC(=O)CS(=O)(=O)Cc1cccc(Br)c1C, the “% Inhibition” value is reported as -14%.
In the case of N#CC1CCC(Nc2cnn(-c3ccncc3)c2)CC1 (configuration not stated), the “% Inhibition” value is reported as 11%.
O=C(NS(=O)(=O)C1CCOCC1)c1csc(-c2ccco2)n1 was tested, and the “% Inhibition” value was -10%.
For O=c1[nH]c(=O)n(Cc2nc(-c3ccco3)no2)cc1Cl, the “% Inhibition” value was 3%.
With CCc1ccsc1CN=C(N)NC1CCCCC1 the “% Inhibition” value was -9%.
For CCCn1nc(-n2cnnc2)c(NS(=O)(=O)c2ccc(Br)cc2)c1C, the “% Inhibition” value was 11%.
CN(CCCNC(=O)C(=O)Nc1ccn(C)n1)c1cccc(F)c1 was tested, and the “% Inhibition” value was 10%.
For Cc1nc(N)nc(C)c1C(=O)Nc1ccc(Nc2ncccn2)cc1, the “% Inhibition” value was 36%.
With COc1ccsc1S(=O)(=O)N(CCN(C)C)C1CCCC1 the “% Inhibition” value was -9%.
For O=S(=O)(Cc1ccccc1)N1CCC2(CCCCC2)C1, the “% Inhibition” value was 6%.
In the case of O=C(Nc1cccc(Cl)c1)Nc1cccc(-c2cnc3n2CCC3)c1, the “% Inhibition” value is reported as 75%.
For Nc1cc(F)c(Br)cc1Cl, the “% Inhibition” value was 7%.
With CS(=O)(=O)Nc1ccc(OC(=O)C2C3CCCCC32)cc1 (configuration not stated) the “% Inhibition” value was 11%.
In the case of Cc1nnc(CC(=O)NC2CC(OCc3ccccc3)C2(C)C)o1 (configuration not stated), the “% Inhibition” value is reported as 8%.
Cc1ccc(S(=O)(=O)Nc2cc3nc4ccccc4nc3n2CCc2ccccc2)cc1 was tested, and the “% Inhibition” value was 97%.
CCn1cc(C#N)c(=O)c2cc(F)c(N3CCN(Cc4ccccc4)CC3)cc21 was tested, and the “% Inhibition” value was 78%.
With c1ccc(Oc2ccc(CNCc3nnc4n3CCCCC4)o2)cc1 the “% Inhibition” value was 9%.
With CCNc1nc(C)cc(Nc2ccc(NC(=O)c3cc(C)ccc3C)cc2)n1 the “% Inhibition” value was 99%.
For O=C(Nc1cccc(Cl)c1)c1ccc(-c2cnc(N3CCCC3)nc2)cc1, the “% Inhibition” value was -19%.
For CC(C)C(=O)Nc1ccc(-c2cc(-c3ccc(NC(=O)C(C)C)cc3)nc(-c3ccncc3)n2)cc1, the “% Inhibition” value was 42%.
With NCc1cccc(C(=O)N2CCc3cc4ccc3[C@@H]2c2cccc(c2)OCCCNC(=O)c2cc(ccc2O)O4)c1 the “% Inhibition” value was 98%.
In the case of CCOC(=O)c1oc(NC(=O)OC(C)(C)C)nc1C(F)(F)F, the “% Inhibition” value is reported as 5%.
For Cc1ccc(S(=O)(=O)N(CC(=O)N[C@@H](C)c2ccccc2)c2cccc(Br)c2)cc1, the “% Inhibition” value was 11%.
In the case of Clc1cccc(N2CCN(Cc3nc(-c4ccco4)no3)CC2)c1, the “% Inhibition” value is reported as -1%.
For O=C(c1ccc2ccccc2c1)N1CCC[C@H]1c1nc2ccccc2s1, the “% Inhibition” value was 11%.
In the case of Cc1c(-c2nn(-c3nc(C4CC4)cc(C(F)(F)F)n3)c(-c3cnn(C)c3C)c2Cl)cnn1C, the “% Inhibition” value is reported as 14%.
With c1ccc(-c2cn(-c3ccccc3)c3ncnc(N4CCCC4)c23)cc1 the “% Inhibition” value was 13%.
COc1ccc(CN2CC(C)OC3(CCOC3)C2)cc1Cl (configuration not stated) was tested, and the “% Inhibition” value was 6%.
CN1C(=O)[C@H](O)N(c2cccc3ccccc23)C1=O was tested, and the “% Inhibition” value was 9%.
With Cn1ncc2c(N3CC(=O)N(C4CC4)C3)ncnc21 the “% Inhibition” value was -15%.
In the case of CCOc1ccc2ccccc2c1C(=O)Nc1cc(C)nn1-c1nc2c(c(=O)[nH]1)CCC2, the “% Inhibition” value is reported as 91%.
COc1cc(CC2CN(C(=O)c3cscn3)C2)cc(OC)c1 was tested, and the “% Inhibition” value was 3%.
With Cc1nn(C)c(Cl)c1CNC[C@@H](c1ccsc1)N(C)C the “% Inhibition” value was 9%.
For CCOc1c(Br)cc(Cl)cc1NCC(=O)NC(=O)NC, the “% Inhibition” value was 14%.
For Cc1ccccc1CNC(=O)[C@H]1CCCN(c2nc3cccnc3n(Cc3ccccc3)c2=O)C1, the “% Inhibition” value was -6%.
For Cc1c(S(=O)(=O)NCCn2nc(C(F)(F)F)cc2C)cnn1C, the “% Inhibition” value was 8%.
For CN(C)CCCNc1nc(N2CCCC2)c2c(c1C#N)CCN(C)C2, the “% Inhibition” value was 14%.
COc1cccc(CNCCCn2ccnc2)c1OCc1ccc(F)cc1 was tested, and the “% Inhibition” value was 10%.
In the case of COc1ccc(F)cc1S(=O)(=O)N1CCc2noc(N)c2C1, the “% Inhibition” value is reported as 63%.
In the case of CC(=O)N(C)CC(=O)Nc1ccccc1NCC1CCCCC1, the “% Inhibition” value is reported as 12%.
In the case of COC(=O)C1(NC(=O)c2scnc2C)CCCCC1, the “% Inhibition” value is reported as -5%.
With Clc1ccc(-c2noc(C3CNC3)n2)cc1 the “% Inhibition” value was 15%.
With O=C(CCS(=O)(=O)c1ccc2ccccc2c1)Nc1ncn(Cc2c(F)cccc2Cl)n1 the “% Inhibition” value was 4%.
For O=C(CNC(=O)COc1ccccc1)NCC1(O)CCCCCC1, the “% Inhibition” value was 6%.
CC(=O)c1nc2cc(F)c(N3CCOCC3)cc2nc1C was tested, and the “% Inhibition” value was -13%.
With CCS(=O)(=O)Nc1ccc(Br)cc1Cl the “% Inhibition” value was -1%.
With COc1cccc(NC(=O)Nc2ccc3c(c2)NC(=O)C(C)(C)O3)c1 the “% Inhibition” value was -4%.
O=C(NC1CC1C1CCCCC1)N1CCS(=O)(=O)CC1 (configuration not stated) was tested, and the “% Inhibition” value was -4%.
CC(C)(C)CC(=O)Nc1ccc2c(c1)C(N1CCCCC1)=Nc1ccccc1O2 was tested, and the “% Inhibition” value was -4%.
In the case of O=C(Cc1c[nH]c2ccccc12)NC1(C(=O)NC2CCCC2)CCCCC1, the “% Inhibition” value is reported as 8%.
With Cc1noc(C)c1CC(=O)Nc1cccc(-c2nnco2)c1 the “% Inhibition” value was 9%.
In the case of COc1ccc(C(=O)Nc2nnc([C@H]3CC(=O)N(c4ccc(C)cc4)C3)o2)cc1OC, the “% Inhibition” value is reported as -19%.
For COc1ccc(CNC(=O)c2sc(Nc3ccc(C)cc3C)nc2C)c(OC)c1, the “% Inhibition” value was -2%.
COc1ccc2c(/C=C/c3cc[n+](C)cc3)cn(Cc3ccccc3)c2c1 was tested, and the “% Inhibition” value was 62%.
In the case of O=C(Nc1ccc2c(c1)cc(C(=O)Nc1ccc(C(F)(F)F)cc1)n2Cc1cccc(F)c1)c1ccccc1Cl, the “% Inhibition” value is reported as -25%.
In the case of CC(C)(C)c1cc2c(NCC3=CCOCC3)nccn2n1, the “% Inhibition” value is reported as 9%.
For COC(=O)c1ccc(Nc2nc(C)c3nc(C)n(-c4ccc(C(=O)OC)cc4)c3n2)cc1, the “% Inhibition” value was 3%.
For COc1ccnc(NCc2ccc(N3CCOCC3)cc2)n1, the “% Inhibition” value was 10%.
In the case of COc1cccc(-n2c(C)cc(C(=O)N3CCNC(=O)CC3)c2C)c1, the “% Inhibition” value is reported as -5%.
For C[C@H]1CN(Cc2ccccc2)CC2(CCN(C(=O)N(C)C)CC2)O1, the “% Inhibition” value was 10%.
For O=C1c2ccccc2C(c2ccc(NC(=O)c3cccc4ccccc34)cc2)(c2ccc(NC(=O)c3cccc4ccccc34)cc2)c2ccccc21, the “% Inhibition” value was 42%.
For COc1ccc(Nc2nc(C(=O)Nc3ncc(C)s3)cs2)cc1OC, the “% Inhibition” value was 13%.
CC(C)c1cc(=O)[nH]c(-n2nc(C3CC3)cc2NC(=O)Cc2ccc(Cl)cc2)n1 was tested, and the “% Inhibition” value was 67%.
For O=C(Nc1ccc(OC(F)F)cc1)c1cc(C2CC2)nc2c1c(C1CC1)nn2-c1ccccc1, the “% Inhibition” value was -5%.
For CC(C)(C)c1nc(Cn2cnc3ncc(Br)cc32)no1, the “% Inhibition” value was 6%.
In the case of COc1cc(N)c(NC(C)=O)cc1Cl, the “% Inhibition” value is reported as 7%.
COc1ccc(-[n+]2c(-c3ccccc3)cn3c2CCC3)cc1 was tested, and the “% Inhibition” value was 59%.
For COc1cccc(-c2cc3c(N4CCC(C(=O)NC[C@H]5CCCO5)CC4)nccn3n2)c1, the “% Inhibition” value was 5%.
O=C(Nc1nncs1)c1cccc(C(=O)Nc2nncs2)n1 was tested, and the “% Inhibition” value was 64%.
For CC(=O)Nc1cccc(NC(=O)[C@H]2CC[C@H](Cn3c(O)nc4ccccc4c3=O)CC2)c1, the “% Inhibition” value was 5%.
For COc1cc(OC)nc(-n2nc(C)cc2C(=O)Nc2ccc(Cl)cc2)n1, the “% Inhibition” value was 18%.
In the case of NC(=O)N1CCC[C@H]1C(=O)NC1CC(=O)N(C2CC2c2ccccc2)C1 (some centres not stated), the “% Inhibition” value is reported as 8%.
For Cc1cccc(CN2CCC[C@H](C(=O)c3ccc4c5c(cccc35)CC4)C2)n1, the “% Inhibition” value was 67%.
